Measured values published in PubChem BioAssay (NCATS).
Results filed as inconclusive are left out. The source made the active and inactive calls. Calls follow the shape of the dose curve; as a rule, active = well fitted curve in the direction sought with a large enough effect; inconclusive = small, poorly fitted or top-dose-only effect, or another doubt; inactive = no such curve, though single readings can be large; an effect the other way counts as inactive or inconclusive.

Key:
[1] = Quantitative High-Throughput drug screen in 47 multiple myeloma cell lines against the NCATS MIPE library collection: FR4_PLB cell viability assay (AID 1918924; also: nearly all actives have a fitted effect of over 35% in size)
Method in brief: (§1)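 Viability readout: CellTiter-Glo luminescence following 5 min room-temperature incubation with reagent. Prior exposure: 48 h, 37C, humidified 5% CO2, 500 cells per well.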

[2] = Quantitative High-Throughput drug screen in 47 multiple myeloma cell lines against the NCATS MIPE library collection: Delta47_JCRB cell viability assay (AID 1918925; also: nearly all actives have a fitted effect of over 45% in size)
Method in brief: (§2)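 Myeloma cell lines, 500 cells per well, exposed to MIPE 4.0 library compounds for 48 h at 37C, 5% CO2. Viability from ATP by CellTiter-Glo luminescence; normalised to DMSO (100%) and media-only (0%) wells.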

[3] = Quantitative High-Throughput drug screen in 47 multiple myeloma cell lines against the NCATS MIPE library collection: EJM_DSMZ cell viability assay (AID 1918926; also: nearly all actives have a fitted effect of over 30% in size)
Method in brief: as §2

[4] = Quantitative High-Throughput drug screen in 47 multiple myeloma cell lines against the NCATS MIPE library collection: ARP1_JJKsccF8 cell viability assay (AID 1918928; also: nearly all actives have a fitted effect of over 40% in size)
Method in brief: (§3)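 Myeloma cells at 500 per well in 1536-well format treated with MIPE 4.0 library by pin transfer for 48 h at 37C, 5% CO2. Viability from ATP luminescence (CellTiter-Glo), normalized to DMSO (100%) and media-only (0%) wells.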

[5] = Quantitative High-Throughput drug screen in 47 multiple myeloma cell lines against the NCATS MIPE library collection: Karpas620_DSMZ cell viability assay (AID 1918959); also: nearly all actives have a fitted effect of over 30% in size
Method in brief: as §1

[6] = Quantitative High-Throughput drug screen in 47 multiple myeloma cell lines against the NCATS MIPE library collection: Karpas417_ECACC cell viability assay (AID 1918961); details: Karpas417 myeloma viability, CellTiter-Glo ATP luminescence, 48 h; viability (% of DMSO): at 45.8 µM (top of the series)
Method in brief: (§4)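 Approved and investigational drugs from MIPE 4.0 were added by pin tool to 500 cells per well. After 48 hours at 37C, ATP-based CellTiter-Glo luminescence indicated remaining viability.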

[7] = Quantitative High-Throughput drug screen in 47 multiple myeloma cell lines against the NCATS MIPE library collection: KHM11_PLB cell viability assay (AID 1918962); also: nearly all actives have a fitted effect of over 35% in size
Method in brief: as §1

[8] = Quantitative High-Throughput drug screen in 47 multiple myeloma cell lines against the NCATS MIPE library collection: JIM3_ECACC cell viability assay (AID 1918963; also: nearly all actives have a fitted effect of over 35% in size)
Method in brief: as §1

[9] = Quantitative High-Throughput drug screen in 47 multiple myeloma cell lines against the NCATS MIPE library collection: INA6_PLB cell viability assay (AID 1918965; also: nearly all actives have a fitted effect of over 55% in size)
Method in brief: as §4

[10] = Quantitative High-Throughput drug screen in 47 multiple myeloma cell lines against the NCATS MIPE library collection: JJN3_DSMZ cell viability assay (AID 1918966; also: nearly all actives have a fitted effect of over 50% in size)
Method in brief: as §2

[11] = Quantitative High-Throughput drug screen in 47 multiple myeloma cell lines against the NCATS MIPE library collection: H1112_PLB cell viability assay (AID 1918967; also: nearly all actives have a fitted effect of over 30% in size)
Method in brief: as §2

[12] = Quantitative High-Throughput drug screen in 47 multiple myeloma cell lines against the NCATS MIPE library collection: Karpas25_ECACC cell viability assay (AID 1918968; also: nearly all actives have a fitted effect of over 35% in size)
Method in brief: as §2

[13] = Quantitative High-Throughput drug screen in 47 multiple myeloma cell lines against the NCATS MIPE library collection: KMS27_JCRB cell viability assay (AID 1918970); also: nearly all actives have a fitted effect of over 30% in size
Method in brief: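 ATP-based viability (CellTiter-Glo luminescence) is measured in cells treated 48 h with approved and investigational drugs at 37 °C. Controls are DMSO-only wells for full viability and media-only wells for none.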

[14] = Quantitative High-Throughput drug screen in 47 multiple myeloma cell lines against the NCATS MIPE library collection: KMS12BM_JCRB cell viability assay (AID 1918971); also: nearly all actives have a fitted effect of over 35% in size
Method in brief: as §4

[15] = Quantitative High-Throughput drug screen in 47 multiple myeloma cell lines against the NCATS MIPE library collection: KMS12PE_JCRB cell viability assay (AID 1918972); also: nearly all actives have a fitted effect of over 30% in size
Method in brief: as §4

[16] = Quantitative High-Throughput drug screen in 47 multiple myeloma cell lines against the NCATS MIPE library collection: KMS20_JCRB cell viability assay (AID 1918973); also: nearly all actives have a fitted effect of over 45% in size
Method in brief: as §2

[17] = Quantitative High-Throughput drug screen in 47 multiple myeloma cell lines against the NCATS MIPE library collection: KMM1_JCRB cell viability assay (AID 1918960); also: nearly all actives have a fitted effect of over 30% in size
Method in brief: as §3

[18] = Quantitative High-Throughput drug screen in 47 multiple myeloma cell lines against the NCATS MIPE library collection: ARD_JJKsccE7 cell viability assay (AID 1918929)
Method in brief: as §2

[19] = Quantitative High-Throughput drug screen in 47 multiple myeloma cell lines against the NCATS MIPE library collection: JIM1_ECACC cell viability assay (AID 1918964)
Method in brief: as §2

Measured: Potency
Potency is read from the fitted curve at half-maximal effect.

COc1cc(=C2C=c3ccccc3=N2)[nH]c1=Cc1[nH]c(C)cc1C
active: [1] 1180 nM | [2] 1870 nM | [3] 6620 nM | [4] 1050 nM | [5] 7430 nM | [6] 16600 nM | [7] 418 nM | [8] 2350 nM | [9] 1180 nM | [10] 1870 nM | [11] 5900 nM | [12] 743 nM | [13] 16600 nM | [14] 1660 nM | [15] 20900 nM | [16] 7430 nM

C[C@@]12O[C@@H](C[C@]1(O)CO)n1c3ccccc3c3c4c(c5c6ccccc6n2c5c31)CNC4=O
active: [1] 6620 nM | [2] 418 nM | [3] 2960 nM | [4] 662 nM | [17] 526 nM | [7] 66.2 nM | [8] 526 nM | [10] 418 nM | [11] 1480 nM | [12] 296 nM | [14] 1480 nM | [16] 148 nM

CC(C)CC(=O)Nc1n[nH]c2c1CN(C(=O)C1CCN(C)CC1)C2(C)C
active: [1] 1660 nM | [2] 166 nM | [3] 1660 nM | [4] 1050 nM | [18] 1320 nM | [5] 2640 nM | [17] 1180 nM | [6] 526 nM | [7] 1180 nM | [8] 833 nM | [10] 2090 nM | [11] 3320 nM | [13] 1180 nM | [14] 1660 nM | [15] 2350 nM | [16] 1050 nM

O=C(O)Cn1nnc(-c2cc(N3CCC(Oc4cc(F)ccc4Br)CC3)no2)n1
inactive: [1] | [2] | [3] | [4] | [5] | [17] | [9] | [11] | [14] | [15]
active: [8] 16600 nM

CC[C@@]1(O)C(=O)OCc2c1cc1n(c2=O)Cc2cc3cc(O)ccc3nc2-1
active: [1] 1180 nM | [2] 187 nM | [3] 372 nM | [4] 418 nM | [18] 2350 nM | [5] 1870 nM | [17] 148 nM | [7] 590 nM | [19] 235 nM | [9] 16.6 nM | [10] 1870 nM | [11] 148 nM | [13] 18.7 nM | [14] 526 nM | [15] 1050 nM | [16] 235 nM
